Compounds with a hit are over-represented: about 0.93% of the library has one in this group of screens.
LAP4-GFP MLPCN – modulators of LAP4-GFP expression in yeast, primary screen, S. cerevisiae, multiplex flow cytometry, MLPCN library; 3 h; median GFP as percent of DMSO wells; GFP response vs DMSO, % at 10 µM; 320,000 tested, 0.34% active;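 active = GFP response vs DMSO above a set limit, about the screen mean plus 3 SD, cut at about 150% in these data; inconclusive = under 70 cell events counted for the yeast strain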
RPL19A-GFP yeast – RPL19A-GFP expression modulators in yeast, primary screen, cell-based, S. cerevisiae, multiplex flow cytometry, MLPCN; 330,000 tested, 0.3% active; S. cerevisiae RPL19A-GFP strain, 3 h; stronger effect = lower value; percent response vs DMSO, % at 10 µM;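 active = percent response vs DMSO below 50%; inconclusive = fewer than 70 events counted for the yeast strain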;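 also: median channel GFP fluorescence of the barcoded RPL19A-GFP strain; ratio of sample median GFP to plate DMSO average so 100% = DMSO; lower means less RPL19A-GFP as with rapamycin TOR inhibition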
MEP2 TOR yeast – modulators of MEP2-GFP levels in yeast, primary screen, S. cerevisiae, multiplex flow cytometry, MLPCN library | S. cerevisiae MEP2-GFP strain, 3 h; 100% = DMSO control level | GFP response vs DMSO, % at 10 µM | 330,000 tested, 0.51% active;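 active = GFP response versus DMSO above a set limit, roughly screen mean plus 3 SD, cut at about 180% in these data; inconclusive = fewer than 70 cells counted for a yeast strain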;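 also: median GFP fluorescence of the barcode-gated MEP2-GFP cells per well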
AGP1 TOR yeast – modulators of AGP1-GFP expression in yeast TOR pathway, primary screen, cell-based, multiplex flow cytometry, S. cerevisiae, MLPCN library; 3 h; GFP as percent of DMSO wells; GFP response vs DMSO, % at 10 µM; 320,000 tested, 0.02% active; AID 2066, 2009;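 active = GFP response relative to DMSO above a set limit, near screen average plus 3 SD, cut at about 150% in these data; inconclusive = fewer than 70 cells counted for the yeast strain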;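 also: median GFP channel fluorescence of the gated AGP1 strain per well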
CIT2 TOR yeast – modulators of CIT2-GFP expression in yeast, primary screen, S. cerevisiae, GFP fusion, multiplex flow cytometry, MLPCN library; GFP response vs DMSO, % at 10 µM; S. cerevisiae CIT2-GFP strain, 3 h; 100 means same as DMSO wells; 320,000 tested, 0.065% active; AID 2029, 2009;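 active = GFP response relative to DMSO above a set limit, near the screen mean plus 3 SD, cut at about 150% in these data; inconclusive = Fewer than 70 cells measured for a yeast strain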;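 also: ratio of well median GFP fluorescence to mean of DMSO wells on the plate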
Numbers without * were called inactive; [ ] = another dose, or the depositor's remark.

What do the screens show for `CC(NC(=O)/C(C#N)=C/c1ccc([N+](=O)[O-])o1)c1ccccc1` (stereo not given)?
LAP4-GFP MLPCN: 895*[may fluoresce violet]; RPL19A-GFP yeast: 203; MEP2 TOR yeast: active[may fluoresce violet]; AGP1 TOR yeast: 150; CIT2 TOR yeast: inconclusive

Results for C/C(=N/NC(=O)CNC(=O)c1cccc(F)c1)c1ccc2c(c1)CCCC2 ?
LAP4-GFP MLPCN: 91; RPL19A-GFP yeast: 88; MEP2 TOR yeast: 82; AGP1 TOR yeast: 94; CIT2 TOR yeast: 90

What do the screens show for `CCOc1cc(/C=C2\SC(=NC)N(C)C2=O)cc(Cl)c1OC(C)=O`?
LAP4-GFP MLPCN: 83; RPL19A-GFP yeast: 105; MEP2 TOR yeast: 102; AGP1 TOR yeast: 88; CIT2 TOR yeast: 97

Results for CC(C)(C)S(=O)(=O)c1cnc2c(-c3ccc(F)cc3)cnn2c1N ?
LAP4-GFP MLPCN: 84; RPL19A-GFP yeast: 87; MEP2 TOR yeast: 92; AGP1 TOR yeast: 91; CIT2 TOR yeast: 93

Results for O=C(CC1C(=O)NCCN1Cc1cccc(F)c1)NCCCOc1cccnc1 (stereo not given) ?
LAP4-GFP MLPCN: 95; RPL19A-GFP yeast: 94; MEP2 TOR yeast: 90; AGP1 TOR yeast: 94; CIT2 TOR yeast: 95

What do the screens show for `CCC(=O)N/C(N)=N/c1nc2ccccc2o1`?
LAP4-GFP MLPCN: 176*; RPL19A-GFP yeast: 87; MEP2 TOR yeast: 110; AGP1 TOR yeast: 100; CIT2 TOR yeast: 92

How did O=C(CCCOc1ccc(Br)cc1)Nc1nnc(C2CC2)s1 do in these assays?
LAP4-GFP MLPCN: 106; RPL19A-GFP yeast: 107; MEP2 TOR yeast: 101; AGP1 TOR yeast: 108; CIT2 TOR yeast: 99

What do the screens show for `COc1ccc(CCNC(=O)CN(Cc2ccc(Cl)cc2)S(C)(=O)=O)cc1`?
LAP4-GFP MLPCN: 94; RPL19A-GFP yeast: 98; MEP2 TOR yeast: 108; AGP1 TOR yeast: 95; CIT2 TOR yeast: 104

What do the screens show for `O=C(O)c1cccc(C(=O)O)c1Br`?
LAP4-GFP MLPCN: 106; RPL19A-GFP yeast: 96; MEP2 TOR yeast: 90; AGP1 TOR yeast: 86; CIT2 TOR yeast: 92

What do the screens show for `O=C(NC(c1ccccc1)C(Cl)Cl)c1ccccc1` (stereo not given)?
LAP4-GFP MLPCN: 102; RPL19A-GFP yeast: 106; MEP2 TOR yeast: 164; AGP1 TOR yeast: 151*; CIT2 TOR yeast: 108

How did C#CCOCCOCCOCCNc1nc(N2CCN(C(=O)CCCCCCCCCCNC(=O)[C@H](CCCCN)n3cc(C[C@@H](C)CC)nn3)CC2)nc(N2CCN(C(=O)CCCCCCCCCCNC(=O)[C@H](CCCN=C(N)N)n3cc(C[C@@H](C)CC)nn3)CC2)n1 do in these assays?
LAP4-GFP MLPCN: 198*; RPL19A-GFP yeast: 63; MEP2 TOR yeast: 114; AGP1 TOR yeast: 99; CIT2 TOR yeast: 99

What do the screens show for `O=C1ON=C(c2ccccc2)/C1=C/c1ccc(O)c(O)c1`?
LAP4-GFP MLPCN: 136; RPL19A-GFP yeast: 90; MEP2 TOR yeast: 97; AGP1 TOR yeast: 91; CIT2 TOR yeast: 111

How did Cc1ccc(-c2ccc(/C=N/NC(N)=S)o2)cc1 do in these assays?
LAP4-GFP MLPCN: 158*; RPL19A-GFP yeast: 82; MEP2 TOR yeast: 93; AGP1 TOR yeast: 82; CIT2 TOR yeast: 85

What do the screens show for `C#CCOCCOCCOCCNc1nc(N2CCN(C(=O)CCCCCCCCCCNC(=O)[C@H](CCCCN)n3cc(C)nn3)CC2)nc(N2CCN(C(=O)CCCCCCCCCCNC(=O)[C@@H]([C@H](C)O)n3cc(C)nn3)CC2)n1`?
LAP4-GFP MLPCN: 135; RPL19A-GFP yeast: 90; MEP2 TOR yeast: 84; AGP1 TOR yeast: 82; CIT2 TOR yeast: 85

What do the screens show for `Nc1ccccc1C#Cc1ccc([N+](=O)[O-])cc1`?
LAP4-GFP MLPCN: 118; RPL19A-GFP yeast: 91; MEP2 TOR yeast: 95; AGP1 TOR yeast: 96; CIT2 TOR yeast: 87

How did CCCc1cc(NCC2CCCO2)n2c(nc3ccccc32)c1C#N (stereo not given) do in these assays?
LAP4-GFP MLPCN: 125; RPL19A-GFP yeast: 30*[may fluoresce violet]; MEP2 TOR yeast: 537*[may fluoresce violet]; CIT2 TOR yeast: inconclusive

What do the screens show for `Cc1cc(O)c(C(C)C)cc1NS(=O)(=O)c1ccccc1`?
LAP4-GFP MLPCN: 103; RPL19A-GFP yeast: 46*[may fluoresce violet]; MEP2 TOR yeast: 182*[may fluoresce violet]; AGP1 TOR yeast: 20; CIT2 TOR yeast: inconclusive

Results for CN(Cc1cn(-c2ccccc2)nc1-c1ccc(Cl)cc1)C(=O)CCC(=O)O ?
LAP4-GFP MLPCN: 94; RPL19A-GFP yeast: 102; MEP2 TOR yeast: 96; AGP1 TOR yeast: 100; CIT2 TOR yeast: 96

What do the screens show for `COc1ccccc1NCCC(=O)OCC(=O)Nc1cc([N+](=O)[O-])ccc1F`?
LAP4-GFP MLPCN: 105; RPL19A-GFP yeast: 104; MEP2 TOR yeast: 101; AGP1 TOR yeast: 103; CIT2 TOR yeast: 109

Results for CCOc1ccc(N(CC(=O)OC)S(=O)(=O)c2ccc(OC)c(OC)c2)cc1 ?
LAP4-GFP MLPCN: 80; RPL19A-GFP yeast: 56; MEP2 TOR yeast: 205*[may fluoresce violet]; CIT2 TOR yeast: inconclusive

Results for O=C(Cn1ccc2cc(S(=O)(=O)N3CCCC3)ccc21)NCCc1ccccc1 ?
LAP4-GFP MLPCN: 89; RPL19A-GFP yeast: 100; MEP2 TOR yeast: 92; AGP1 TOR yeast: 96; CIT2 TOR yeast: 103

Results for CSc1nc2ccc(S(=O)(=O)N3CCCC3)cc2s1 ?
LAP4-GFP MLPCN: 177*; RPL19A-GFP yeast: 93; MEP2 TOR yeast: 98; AGP1 TOR yeast: 102; CIT2 TOR yeast: 73

What do the screens show for `COc1ccccc1N(CC(=O)NCCSCc1ccccc1)S(=O)(=O)c1ccc(C)cc1`?
LAP4-GFP MLPCN: 87; RPL19A-GFP yeast: 54; MEP2 TOR yeast: 212*[may fluoresce violet]; AGP1 TOR yeast: inconclusive; CIT2 TOR yeast: inconclusive

What do the screens show for `COc1ccc(C2=NO[C@@](CC(=O)O)(C(=O)Nc3ccc4c(c3)OCCO4)C2)cc1`?
LAP4-GFP MLPCN: 92; RPL19A-GFP yeast: 102; MEP2 TOR yeast: 107; AGP1 TOR yeast: 93; CIT2 TOR yeast: 104

Results for Cc1ccc(-n2c(C)cc(C(=O)COC(=O)c3ccc[nH]c3=O)c2C)cc1C ?
LAP4-GFP MLPCN: 150; RPL19A-GFP yeast: 58; MEP2 TOR yeast: 86; AGP1 TOR yeast: 85; CIT2 TOR yeast: 81

Results for CCOc1cc(/C=C2\SC(=NC)N(C)C2=O)c(Br)cc1OC(C)=O ?
LAP4-GFP MLPCN: 76; RPL19A-GFP yeast: 41*[may fluoresce violet]; MEP2 TOR yeast: 197*[may fluoresce violet]; AGP1 TOR yeast: inconclusive; CIT2 TOR yeast: inconclusive

How did COc1ccc(NS(=O)(=O)c2cc(C)ccc2C)cc1 do in these assays?
LAP4-GFP MLPCN: 106; RPL19A-GFP yeast: 94; MEP2 TOR yeast: 98; CIT2 TOR yeast: 92

Results for COc1ccc(C(=O)NC(=S)NNC(=O)c2cccc(C)c2)cc1 ?
LAP4-GFP MLPCN: 111; RPL19A-GFP yeast: 107; MEP2 TOR yeast: 98; AGP1 TOR yeast: 96; CIT2 TOR yeast: 97

How did CC(=O)NC1(C(F)(F)F)C(=O)Nc2c1c(=O)[nH]c(=O)n2-c1ccccc1 (stereo not given) do in these assays?
LAP4-GFP MLPCN: 97; RPL19A-GFP yeast: 96; MEP2 TOR yeast: 97; AGP1 TOR yeast: 99; CIT2 TOR yeast: 101

High-throughput results (PubChem BioAssay)
